Experimental data as given in ChEMBL document CHEMBL3988442, “University of Dundee, Small-Polar-MMV Screening Library” (2021).
For some assays here: Potency and affinity values are given separately.

How the values were obtained:
Design in all cases: scale not given: direction of the effect not stated beside the values
[1] = molecular target: Protein translocase subunit SecA (Escherichia coli (strain K12)) (UniProt P10408); assay: Assay to Identify E. coli SecA ATPase Inhibitors; format: functional; details: 30 µM
[2] = molecular target: T1, Ubiquitin-activating enzyme e1, putative (Leishmania donovani (strain BPK282A1)) (UniProt E9BSI1); assay: Leishmania donovani Ubiquitin Activating Enzyme (LdE1); format: functional; details: 30 µM
T1 sequence (whole entry): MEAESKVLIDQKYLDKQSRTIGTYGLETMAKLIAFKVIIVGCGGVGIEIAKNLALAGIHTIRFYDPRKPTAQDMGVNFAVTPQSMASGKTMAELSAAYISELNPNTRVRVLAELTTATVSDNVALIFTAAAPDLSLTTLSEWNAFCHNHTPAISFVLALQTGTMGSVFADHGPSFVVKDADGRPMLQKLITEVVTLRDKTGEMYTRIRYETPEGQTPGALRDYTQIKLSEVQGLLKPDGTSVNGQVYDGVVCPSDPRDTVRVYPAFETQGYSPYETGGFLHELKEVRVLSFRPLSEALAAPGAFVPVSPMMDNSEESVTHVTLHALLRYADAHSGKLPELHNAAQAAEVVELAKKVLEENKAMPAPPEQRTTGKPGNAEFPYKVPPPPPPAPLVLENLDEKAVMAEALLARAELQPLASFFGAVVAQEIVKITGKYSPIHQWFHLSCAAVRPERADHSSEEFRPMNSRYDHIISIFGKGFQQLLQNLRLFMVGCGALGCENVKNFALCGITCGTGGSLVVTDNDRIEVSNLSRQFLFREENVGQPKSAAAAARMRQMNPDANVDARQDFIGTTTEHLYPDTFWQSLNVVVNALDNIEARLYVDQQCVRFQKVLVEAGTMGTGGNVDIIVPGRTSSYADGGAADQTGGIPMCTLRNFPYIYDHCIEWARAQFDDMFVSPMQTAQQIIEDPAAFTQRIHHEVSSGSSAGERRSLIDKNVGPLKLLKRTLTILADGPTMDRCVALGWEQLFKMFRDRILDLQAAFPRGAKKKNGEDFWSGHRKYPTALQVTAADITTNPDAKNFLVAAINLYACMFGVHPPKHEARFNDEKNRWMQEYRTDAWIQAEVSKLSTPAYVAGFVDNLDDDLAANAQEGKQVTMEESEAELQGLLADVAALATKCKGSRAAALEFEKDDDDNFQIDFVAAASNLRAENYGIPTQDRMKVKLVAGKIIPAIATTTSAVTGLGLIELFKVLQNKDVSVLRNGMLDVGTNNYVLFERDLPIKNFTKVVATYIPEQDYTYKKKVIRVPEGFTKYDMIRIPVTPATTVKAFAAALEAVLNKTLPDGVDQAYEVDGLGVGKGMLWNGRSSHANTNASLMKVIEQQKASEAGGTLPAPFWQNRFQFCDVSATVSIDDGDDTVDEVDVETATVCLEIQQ

[3] = molecular target: AMP-activated protein kinase, AMPK (Homo sapiens) (UniProt P54646+O43741+P54619+Q9UGJ0+Q9Y478+Q13131+Q9UGI9); assay: AMP-dependent Kinase enzyme assay. An in vitro enzyme assay that detects ADP turnover that is directly proportional to AMPK activity. This uses naive AMPK that is activated during the assay with MK-8722; format: functional; details: 30 µM
[4] = molecular target: Sialic acid-binding Ig-like lectin 9 (Homo sapiens) (UniProt Q9Y336); assay: Hs-Siglec9 ALPHAscreen SOP 20170721; details: 10 µM
[5] = tested on: Trypanosoma cruzi; assay: Trypanosoma cruzi phosphomannomutase and mannose-1-phosphate guanylyltransferase assay; format: functional; details: 10 µM
[6] = molecular target: T2, Arginase-2, mitochondrial (Homo sapiens) (UniProt P78540); assay: in vitro enzyme assay to detect the production of urea directly proportional to the activity of Arginase II; format: functional; details: 33.3 µM; also: in the data most compounds retested in dose-response had high values
T2 sequence (whole entry): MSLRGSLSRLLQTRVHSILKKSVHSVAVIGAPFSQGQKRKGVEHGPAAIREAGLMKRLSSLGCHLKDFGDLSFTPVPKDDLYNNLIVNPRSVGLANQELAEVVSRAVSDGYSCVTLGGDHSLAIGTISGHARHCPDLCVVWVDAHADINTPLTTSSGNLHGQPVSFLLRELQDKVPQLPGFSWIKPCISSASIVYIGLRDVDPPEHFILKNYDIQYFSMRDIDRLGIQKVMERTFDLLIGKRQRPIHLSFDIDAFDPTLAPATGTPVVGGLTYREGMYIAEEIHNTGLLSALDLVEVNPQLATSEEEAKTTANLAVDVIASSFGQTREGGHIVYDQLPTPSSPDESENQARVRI

[7] = molecular target: T3, Proteasome subunit beta (Trypanosoma cruzi) (UniProt O96673); assay: Trypanosoma cruzi proteasome chymotrypsin-like activity (TcProtChymo) assay.; also: in the data most compounds retested in dose-response had high values; format: functional; details: 9.37 µM
T3 sequence (whole entry): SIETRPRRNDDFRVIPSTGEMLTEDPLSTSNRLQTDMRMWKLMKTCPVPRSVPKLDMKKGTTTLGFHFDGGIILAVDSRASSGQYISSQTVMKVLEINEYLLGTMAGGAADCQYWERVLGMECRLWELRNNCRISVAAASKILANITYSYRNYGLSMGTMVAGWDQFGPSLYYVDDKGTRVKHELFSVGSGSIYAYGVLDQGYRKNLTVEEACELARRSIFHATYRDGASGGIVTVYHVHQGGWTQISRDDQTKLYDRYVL

[8] = species: Homo sapiens; assay: To identify inhibition of the IFN signalling (Jak-Stat) pathway via expression of an eGFP reporter gene under the control of an IFN-stimulated response element (ISRE) containing MxA promoter.; format: functional; details: 30 µM
[9] = molecular target: T4, Tyrosyl-tRNA synthetase, putative (Trypanosoma cruzi (strain CL Brener)) (UniProt Q4DSP6); assay: Trypanosoma cruzi tyrosyl tRNA synthetase (TcYRS) _High Tyrosine SOP; format: functional; details: 30 µM; also: in the data most compounds retested in dose-response had high values
T4 sequence (whole entry): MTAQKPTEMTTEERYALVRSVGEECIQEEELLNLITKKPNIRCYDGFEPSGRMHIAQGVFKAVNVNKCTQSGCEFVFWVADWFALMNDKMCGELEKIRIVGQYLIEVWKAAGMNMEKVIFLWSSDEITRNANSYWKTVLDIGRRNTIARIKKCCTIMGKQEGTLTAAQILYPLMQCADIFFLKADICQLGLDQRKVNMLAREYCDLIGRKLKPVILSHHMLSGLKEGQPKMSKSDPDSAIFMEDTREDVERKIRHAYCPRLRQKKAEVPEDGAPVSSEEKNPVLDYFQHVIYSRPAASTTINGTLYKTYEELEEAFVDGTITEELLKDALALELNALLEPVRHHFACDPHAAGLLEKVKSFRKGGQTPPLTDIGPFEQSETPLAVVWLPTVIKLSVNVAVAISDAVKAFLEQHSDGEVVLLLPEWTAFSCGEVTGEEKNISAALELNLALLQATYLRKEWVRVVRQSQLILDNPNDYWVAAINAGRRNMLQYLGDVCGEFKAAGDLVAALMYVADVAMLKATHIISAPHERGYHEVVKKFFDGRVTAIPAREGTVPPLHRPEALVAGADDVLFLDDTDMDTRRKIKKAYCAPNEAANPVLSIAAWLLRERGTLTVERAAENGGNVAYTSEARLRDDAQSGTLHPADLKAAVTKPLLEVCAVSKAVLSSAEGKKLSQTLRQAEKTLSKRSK

[10] = molecular target: T4, Tyrosyl-tRNA synthetase, putative (Trypanosoma cruzi (strain CL Brener)); assay: Trypanosoma cruzi tyrosyl tRNA synthetase (TcYRS) SOP; format: functional; details: 30 µM
[11] = molecular target: Chromo domain-containing protein 1 (Saccharomyces cerevisiae (strain ATCC 204508 / S288c) (Baker's yeast)) (UniProt P32657); assay: ScCHD-1 Enzyme Inhibition Assay; format: functional; details: 30 µM; also: in the data most compounds retested in dose-response had high values
Chromo domain-containing protein 1 (Saccharomyces cerevisiae (strain ATCC 204508 / S288c) (Baker's yeast)), sequence (P32657 whole entry, the tested form may be a part): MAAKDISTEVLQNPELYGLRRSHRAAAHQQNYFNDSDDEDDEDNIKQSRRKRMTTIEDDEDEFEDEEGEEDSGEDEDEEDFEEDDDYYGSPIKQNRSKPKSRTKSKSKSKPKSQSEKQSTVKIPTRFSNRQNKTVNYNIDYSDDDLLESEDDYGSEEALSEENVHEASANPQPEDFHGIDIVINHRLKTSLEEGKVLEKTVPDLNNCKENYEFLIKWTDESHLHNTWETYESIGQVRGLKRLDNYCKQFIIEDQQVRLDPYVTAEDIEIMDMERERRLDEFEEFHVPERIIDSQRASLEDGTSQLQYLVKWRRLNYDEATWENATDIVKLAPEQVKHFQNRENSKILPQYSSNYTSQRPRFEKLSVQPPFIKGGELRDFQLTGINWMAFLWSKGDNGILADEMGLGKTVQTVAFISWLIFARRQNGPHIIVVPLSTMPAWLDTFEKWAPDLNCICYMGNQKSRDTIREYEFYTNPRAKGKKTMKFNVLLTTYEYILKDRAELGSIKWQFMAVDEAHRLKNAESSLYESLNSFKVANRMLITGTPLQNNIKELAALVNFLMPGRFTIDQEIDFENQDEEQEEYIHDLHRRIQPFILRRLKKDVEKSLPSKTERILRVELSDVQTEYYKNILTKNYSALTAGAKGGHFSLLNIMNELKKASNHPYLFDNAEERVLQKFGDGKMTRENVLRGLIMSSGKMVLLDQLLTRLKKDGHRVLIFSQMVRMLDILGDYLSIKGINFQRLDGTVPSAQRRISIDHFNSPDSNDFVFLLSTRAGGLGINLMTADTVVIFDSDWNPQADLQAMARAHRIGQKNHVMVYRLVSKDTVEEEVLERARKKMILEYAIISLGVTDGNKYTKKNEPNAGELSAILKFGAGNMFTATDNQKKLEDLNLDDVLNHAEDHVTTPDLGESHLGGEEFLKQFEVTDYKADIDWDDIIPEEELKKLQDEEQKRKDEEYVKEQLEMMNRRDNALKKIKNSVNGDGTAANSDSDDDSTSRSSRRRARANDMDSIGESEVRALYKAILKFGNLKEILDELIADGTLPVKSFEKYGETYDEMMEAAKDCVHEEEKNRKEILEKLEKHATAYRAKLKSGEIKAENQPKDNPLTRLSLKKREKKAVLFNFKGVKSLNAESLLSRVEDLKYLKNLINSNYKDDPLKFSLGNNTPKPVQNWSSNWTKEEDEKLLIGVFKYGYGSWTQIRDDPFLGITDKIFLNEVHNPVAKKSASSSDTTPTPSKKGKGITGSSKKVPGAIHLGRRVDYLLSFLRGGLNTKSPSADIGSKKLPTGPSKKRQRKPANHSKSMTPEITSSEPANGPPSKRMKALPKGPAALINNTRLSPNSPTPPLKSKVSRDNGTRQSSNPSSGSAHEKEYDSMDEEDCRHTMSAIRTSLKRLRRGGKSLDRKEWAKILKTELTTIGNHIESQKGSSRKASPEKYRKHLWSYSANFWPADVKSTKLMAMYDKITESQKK

Protein translocase subunit SecA (Escherichia coli (strain K12)), sequence (P10408 whole entry): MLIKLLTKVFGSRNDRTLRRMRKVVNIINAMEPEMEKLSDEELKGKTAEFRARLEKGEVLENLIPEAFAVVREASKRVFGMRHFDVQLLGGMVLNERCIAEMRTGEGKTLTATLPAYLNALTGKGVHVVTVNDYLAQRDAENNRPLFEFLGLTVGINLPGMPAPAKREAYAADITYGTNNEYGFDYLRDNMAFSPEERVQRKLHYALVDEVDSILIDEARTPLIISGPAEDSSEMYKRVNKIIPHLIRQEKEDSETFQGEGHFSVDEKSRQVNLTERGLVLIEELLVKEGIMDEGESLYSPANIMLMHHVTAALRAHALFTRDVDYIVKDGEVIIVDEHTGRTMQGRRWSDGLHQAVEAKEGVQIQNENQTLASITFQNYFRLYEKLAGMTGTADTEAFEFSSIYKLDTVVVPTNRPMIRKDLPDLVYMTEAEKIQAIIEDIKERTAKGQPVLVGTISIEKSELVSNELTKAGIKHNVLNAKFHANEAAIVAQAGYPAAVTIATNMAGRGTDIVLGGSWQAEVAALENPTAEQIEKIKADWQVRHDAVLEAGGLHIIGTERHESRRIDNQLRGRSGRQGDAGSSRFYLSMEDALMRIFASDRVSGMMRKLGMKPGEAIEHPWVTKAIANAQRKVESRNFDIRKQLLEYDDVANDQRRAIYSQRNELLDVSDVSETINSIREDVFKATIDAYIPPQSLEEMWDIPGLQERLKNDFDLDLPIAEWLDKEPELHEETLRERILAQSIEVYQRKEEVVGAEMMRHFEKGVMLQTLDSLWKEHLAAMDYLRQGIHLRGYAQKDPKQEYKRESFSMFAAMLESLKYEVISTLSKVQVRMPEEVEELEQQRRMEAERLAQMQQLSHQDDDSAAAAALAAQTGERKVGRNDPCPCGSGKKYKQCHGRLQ
Sialic acid-binding Ig-like lectin 9 (Homo sapiens), sequence (Q9Y336 whole entry): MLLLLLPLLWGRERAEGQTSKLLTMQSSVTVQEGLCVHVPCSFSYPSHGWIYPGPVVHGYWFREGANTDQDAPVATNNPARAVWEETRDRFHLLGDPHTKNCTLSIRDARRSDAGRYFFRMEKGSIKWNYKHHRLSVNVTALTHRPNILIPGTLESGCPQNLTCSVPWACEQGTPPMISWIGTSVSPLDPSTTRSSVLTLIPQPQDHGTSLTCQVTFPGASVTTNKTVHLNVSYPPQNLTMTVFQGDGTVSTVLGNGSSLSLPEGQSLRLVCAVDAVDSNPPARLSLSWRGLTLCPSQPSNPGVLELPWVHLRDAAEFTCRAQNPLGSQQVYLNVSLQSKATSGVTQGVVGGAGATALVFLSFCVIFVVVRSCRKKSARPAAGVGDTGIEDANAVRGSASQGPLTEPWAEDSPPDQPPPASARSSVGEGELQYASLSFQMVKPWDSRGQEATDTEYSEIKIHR

Row | SMILES | Percent Effect [1] | Percent Effect [2] | Percent Effect [3] | Percent Effect [4] | Percent Effect [5] | Percent Effect [6] | Percent Effect [7] | Percent Effect [8] | Percent Effect [9] | Percent Effect [10] | Percent Effect [11]
1 | CCc1nnc2n1CCN(Cc1csc(-c3ccsc3)n1)C2 | -1.79% | -6.94% | 1.22% | -3.25% | 0.68% | 0.883% | 13.5% | -14.4% | 4.21% | 2.56% | -0.47%
2 | NC(=O)C1CCN(Cc2cccc(NC(=O)c3ccsc3)c2)CC1 | -6.14% | 2.67% | -1.03% | 5.05% | 3.99% | -2.08% | 7.85% | 17% | 7.1% | 13.6% | -5.67%
3 | COc1ccc(-n2cnnc2SCCC#N)cn1 | -2.65% | 8% | 0.911% | 11.1% | 4.38% | 18.2% | 11.3% | -11.2% | 6.01% | 21% | -6.98%
4 | CCOc1ccc(NC(=O)c2cnc(N3CCCC3)nc2C)cc1 | -4.12% | 5.2% | -3.01% | -0.674% | 1.48% | 3.23% | 5.22% | 11.8% | 4.23% | 16.7% | -8.66%
5 | O=c1c2ccccc2nc2n1CCN(Cc1cccs1)CC2 | -2.59% | 20.3% | 9.44% | 0.538% | 1.98% | -4.41% | 17% | 23.7% | 5.38% | 14.3% | -12.4%
6 | Cn1cc(-c2ncnc3c2CCN(C(=O)N2CCOCC2)CC3)cn1 | -2.9% | 0% | -3.79% | 15.2% | 3.03% | 1.24% | 9.53% | -0.161% | 1.07% | 8.64% | -11.6%
7 | Cc1cccc(C(=O)N(C)Cc2cc(Br)cs2)n1 | -6.38% | 5.26% | 7.43% | 4.27% | 4.77% | 0% | 12.8% | -26.6% | 4.25% | 7.79% | 0.914%
8 | Cc1cc(C)n(C2CCCN(C(=O)c3ccc(NC4CC4)nc3)C2)n1 (configuration not stated) | -6.18% | 7.79% | 5.88% | 2.52% | -4.6% | 1.05% | 7.52% | 16.1% | 4.76% | 9.41% | -13.5%
9 | COc1cccc(CCNS(=O)(=O)c2ccc(NC(C)=O)cc2)c1 | -3.33% | 5.26% | 4.42% | -2.24% | -4.58% | -8.28% | 17% | 21.2% | 1.06% | 10.4% | -4.22%
10 | CC(O)CN1CCC(CNCc2ccc(S(C)(=O)=O)cc2)CC1 (configuration not stated) | -2% | 19.2% | -8.77% | 13.4% | 2.15% | 8.64% | 24.5% | 5.76% | 4.3% | 15% | -7.9%
11 | CCn1cnnc1CNC(=O)NCC(c1cccs1)N1CCCC1 (configuration not stated) | -2.72% | 18.2% | 0.236% | 9.73% | 2.43% | -1.42% | 8.11% | 10.8% | 5.83% | 19.5% | -6.68%
12 | CC1CN(CC(=O)Nc2nncs2)CCN1c1nccs1 (configuration not stated) | 1.26% | 8.11% | -4.77% | -8.19% | -5.29% | 0.924% | 16.5% | 25.9% | 4.95% | 18.3% | -4.83%
13 | COc1ccsc1C(=O)N1CCCC(n2nc(C)nc2C)C1 (configuration not stated) | 0.303% | 0% | -4.74% | -3.48% | -6.89% | 2.66% | -1.72% | 6.32% | 6.4% | 3.8% | 1.65%
14 | COc1cc(CNC(=O)Nc2cc(C(F)(F)F)c[nH]c2=O)ccn1 | -3.54% | 13.2% | 2.48% | 10.4% | 1.13% | -3.06% | 12.7% | 7.49% | 0.49% | 12.2% | -11.3%
15 | Cc1cnn(CCNCc2ccccc2C#N)c1 | -7.98% | 5.41% | -2.49% | 6.11% | -5.11% | -0.554% | 5.21% | 14.9% | -1.98% | -1.22% | 1.22%
16 | Cn1cccc1C(=O)N1CCC2(CC1)CN(c1ccccn1)CCO2 | -5.31% | 5.2% | -0.668% | 10.6% | 9.54% | -55.2% | 5.49% | 6.16% | -2.15% | -1.24% | -2.89%
17 | Cn1cc(CN2CC[C@H]3C[C@H](c4nc(C5CC5)cs4)O[C@@H]3C2)cn1 | -0.2% | 18.2% | -0.28% | 13.1% | 6.59% | -9.65% | 10.8% | 12.1% | 4.3% | 16.1% | -1.85%
18 | O=C1NC2(CCN(C(=O)Cc3ccsc3)CC2)CC1c1ccncc1 (configuration not stated) | 2.65% | 10.4% | 2.31% | -7.01% | -7.99% | 16.1% | 11.1% | 5.79% | 6.35% | 14.1% | -9.26%
19 | CNC(=O)[C@H]1CCS(=O)(=O)[C@@H]2CN(Cc3ccc(OC)cc3)C[C@H]12 | 0.0608% | 2.7% | 3.94% | 2.93% | 2.34% | 35.4% | -0.592% | 2.35% | 82.2% | 6.1% | 2.99%
20 | O=C(Cc1cccc(F)c1)NCCNCc1cccc(O)c1 | -1.42% | -5.2% | 13.5% | 6.95% | 0.749% | 3.56% | -0.169% | 3.07% | 8.74% | 12.2% | -4.75%
21 | c1ccc(-c2noc(CN3CCOC(Cn4cccn4)C3)n2)nc1 (configuration not stated) | -0.328% | 0% | 4.78% | 8.36% | 0.188% | -1.53% | 3.51% | 6.16% | -0.49% | -2.44% | 4.99%
22 | COCCNS(=O)(=O)c1ccc2c(c1)CCN(C(=O)c1cncn1C)C2 | -1.62% | 6.94% | -17.1% | 2.73% | -1.46% | 6.62% | 22.1% | 6.15% | 7.37% | 10.3% | -2.12%
